An excerpt weighted towards active compounds, which were near 1.7% of everything screened.
PfHsp40 yeast: compounds rescuing yeast from Plasmodium falciparum HSP40 toxicity; S. cerevisiae expressing PfHsp40, growth rescue, ATP luminescence; growth rescue, % at 12.5 µM; AID 504582; 340,000 compounds, 0.68% hits; in the data active means growth rescue above about 28%, passing the limit was not always enough;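 further: yeast W303a lacking pdr1 and pdr3 grown in galactose medium; growth measured after three days at 30 °C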
Yp Topo-I inh: inhibitors of Yersinia pestis topoisomerase I. Y. pestis Topo-I cleavage product accumulation, plate reader. activity, % at 10 µM. 360,000 compounds, 0.064% hits; in the data active means activity above about 50%, passing the limit was not always enough
BJeLR lethal: BJeLR cell viability loss; inhibition, % (test concentration not listed); BJeLR (HRASV12) viability, CellTiter-Glo ATP luminescence, 48 h; 300,000 compounds, 0.17% hits; in the data active means inhibition above about 50%
PriA SSB inh: K. pneumoniae PriA-SSBct interaction inhibition; AlphaScreen SSBct-PriA binding, biotinylated peptide; inhibition, % at 33 µM; 430,000 compounds, 0.6% hits; AID 1272365; in the data active means inhibition mostly above about 37%, no sharp cut-off; inactive means mostly below about 20%
PrPC surface inh: reduces human prion protein on the cell surface. AID 720596. cell surface PrPC, TR-FRET read-out. 370,000 compounds, 0.43% hits. inhibition, % at 13.8 µM; in the data active means inhibition above about 24%
PrP 5UTR inh: suppresses PrP 5' UTR mRNA reporter expression | cell-based PrP 5' UTR mRNA reporter, plate reader | inhibition, % (test concentration not listed) | 340,000 compounds, 0.35% hits; in the data active means inhibition above about 52%
A number is an active result; ! = a repeat was not active.

What do the screens show for `C/C(=N\NC(=O)c1ccc(Cl)c(Cl)c1)c1ccccn1`?
PfHsp40 yeast: inactive; Yp Topo-I inh: inactive; BJeLR lethal: inactive; PrPC surface inh: inactive; PrP 5UTR inh: inactive

How did CN(C)C(CNc1ccc(C(F)(F)F)cc1[N+](=O)[O-])c1ccccc1 (stereo not drawn) do in these assays?
PfHsp40 yeast: inactive; Yp Topo-I inh: inactive; BJeLR lethal: inactive; PriA SSB inh: 48.8; PrPC surface inh: inactive; PrP 5UTR inh: inactive

What do the screens show for `COc1cc2c(c(OC)c1OC)-c1ccc(OC)c(=O)cc1C(NC(C)=O)CC2` (stereo not drawn)?
PfHsp40 yeast: inactive; Yp Topo-I inh: inactive; BJeLR lethal: inactive; PriA SSB inh: inactive; PrPC surface inh: inactive; PrP 5UTR inh: 63.4

What do the screens show for `CCCCCN=C(N)NN=Cc1c[nH]c2ccc(OC)cc12`?
PriA SSB inh: inactive

Results for Nc1c(Cl)cc(Cl)cc1C(=O)OCC(=O)NC1CC1 ?
PfHsp40 yeast: 124; Yp Topo-I inh: inactive; BJeLR lethal: inactive; PriA SSB inh: inactive; PrPC surface inh: inactive; PrP 5UTR inh: inactive

Results for O=C(NCCn1ccnc1-c1ncccn1)c1ccc(Cl)s1 ?
PriA SSB inh: inactive

What do the screens show for `O=C(CN(CCc1ccccc1)Cc1ccccc1)Oc1ccccc1P(=O)(O)O`?
PfHsp40 yeast: inactive; Yp Topo-I inh: inactive; BJeLR lethal: inactive; PriA SSB inh: 92; PrPC surface inh: inactive; PrP 5UTR inh: inactive

Results for O=S(=O)(NCCN1CCOC(c2ccccc2)C1)c1ccc2c(c1)CCCC2 (stereo not drawn) ?
PriA SSB inh: inactive

Results for C(=NNc1ccccn1)c1c[nH]c2ccccc12 ?
PriA SSB inh: inactive

Results for CS(=O)(=O)N1CCN(c2ccc(-c3ccco3)nn2)CC1 ?
PriA SSB inh: inactive

What do the screens show for `O=C(CSC1=NNC(c2ccccn2)S1)Nc1cccc(Cl)c1` (stereo not drawn)?
PfHsp40 yeast: inactive; Yp Topo-I inh: inactive; BJeLR lethal: inactive; PriA SSB inh: 42.1; PrPC surface inh: inactive; PrP 5UTR inh: inactive

What do the screens show for `O=C(O)CC/C(=N\Nc1ccc([N+](=O)[O-])cc1S(=O)(=O)N1CCOCC1)c1cccs1`?
PfHsp40 yeast: inactive; Yp Topo-I inh: inactive; BJeLR lethal: inactive; PrPC surface inh: inactive; PrP 5UTR inh: inactive

What do the screens show for `O=C(c1nnsc1S(=O)c1ccc(Cl)cc1)N1CCOCC1` (stereo not drawn)?
PfHsp40 yeast: 143; Yp Topo-I inh: inactive; BJeLR lethal: inactive; PriA SSB inh: inactive; PrPC surface inh: inactive; PrP 5UTR inh: inactive

What do the screens show for `COc1ccc(S(=O)(=O)CCCC(=O)Nc2sc(-c3ccccc3)cc2C(N)=O)cc1`?
PriA SSB inh: inactive

What do the screens show for `O=C(CN1CCN(c2nccn2-c2cccc(Cl)c2)CC1)N1CCc2ccccc21`?
PriA SSB inh: inactive

How did O=C(O)CN1C(=O)/C(=C/c2ccccc2OCC(=O)Nc2ccc(F)cc2)SC1=S do in these assays?
PriA SSB inh: inactive

What do the screens show for `Cc1ccc(NC(=O)CC(N)C(=O)O)cc1` (stereo not drawn)?
PriA SSB inh: inactive

How did Cc1ccc(/C=C/S(=O)(=O)NC[C@](C)(O)c2cc3ccccc3o2)cc1 do in these assays?
PriA SSB inh: inactive

How did Cc1ccnc(NS(=O)(=O)c2ccc(NC(=O)c3cc(N4CCCC4)ncn3)cc2)n1 do in these assays?
PriA SSB inh: inactive

Results for COCCN(CC(=O)Oc1ccccc1P(=O)(OC)OC)Cc1ccccc1 ?
Yp Topo-I inh: inactive; BJeLR lethal: inactive; PriA SSB inh: inactive; PrPC surface inh: inactive

What do the screens show for `O=C(NCc1ccc(OC(F)(F)F)cc1)C1CC(c2ccccc2[N+](=O)[O-])=NO1` (stereo not drawn)?
PfHsp40 yeast: inactive; Yp Topo-I inh: inactive; BJeLR lethal: inactive; PriA SSB inh: inactive; PrPC surface inh: inactive; PrP 5UTR inh: inactive

What do the screens show for `Cc1[nH]c2ccc(C(=O)NC3CCCC3)cc2c1C`?
PfHsp40 yeast: 28.8; Yp Topo-I inh: inactive; PriA SSB inh: inactive; PrPC surface inh: inactive; PrP 5UTR inh: inactive

Results for O=C1NC(=O)C(=Cc2ccccc2[N+](=O)[O-])S1 ?
PfHsp40 yeast: inactive; Yp Topo-I inh: 62.0; PriA SSB inh: inactive; PrPC surface inh: inactive; PrP 5UTR inh: inactive

What do the screens show for `S=c1[nH]ncn2c1cc1oc3ccccc3c12`?
PfHsp40 yeast: inactive; Yp Topo-I inh: inactive; BJeLR lethal: inactive; PriA SSB inh: inactive; PrPC surface inh: 97; PrP 5UTR inh: inactive

How did Cc1ccccc1Nc1nc(N)nc(CCl)n1 do in these assays?
PfHsp40 yeast: inactive; Yp Topo-I inh: inactive; BJeLR lethal: 66.9; PriA SSB inh: inactive; PrPC surface inh: inactive; PrP 5UTR inh: inactive

How did O=c1[nH]c(-c2ccccn2)nc(C(F)(F)F)c1Br do in these assays?
PfHsp40 yeast: 133.2; Yp Topo-I inh: inactive; BJeLR lethal: inactive; PriA SSB inh: 82.9; PrPC surface inh: inactive; PrP 5UTR inh: inactive

How did COc1ccc(OC)c2sc(N(CCCN3CCOCC3)C(=O)c3ccn(C)n3)nc12 do in these assays?
PriA SSB inh: inactive

What do the screens show for `CN(C)C(CNc1ccc(S(C)(=O)=O)cc1[N+](=O)[O-])c1ccccc1` (stereo not drawn)?
PfHsp40 yeast: inactive; Yp Topo-I inh: inactive; BJeLR lethal: inactive; PriA SSB inh: inactive; PrPC surface inh: inactive; PrP 5UTR inh: inactive

Results for C=CCC[C@H](Cc1ccc(F)cc1)C(=O)OC[C@H](Cc1c[nH]c2ccccc12)NC(=O)[C@H](CC=C)CC(=O)NCCO ?
PfHsp40 yeast: 32; Yp Topo-I inh: inactive; PriA SSB inh: inactive; PrPC surface inh: inactive; PrP 5UTR inh: inactive

What do the screens show for `CCc1cccc2sc(N(CCCN3CCOCC3)C(=O)c3ccc4c(c3)OCCO4)nc12`?
PriA SSB inh: 28

How did COc1ccc(N(C(=O)c2ccncc2)S(=O)(=O)c2ccc(F)cc2)cc1 do in these assays?
PfHsp40 yeast: 435.8; Yp Topo-I inh: inactive; BJeLR lethal: inactive; PrPC surface inh: inactive; PrP 5UTR inh: inactive

Results for O=C(Nc1cccc(-c2csc(NC(=O)c3ccc(Cl)cc3Cl)n2)c1)c1ccc(Cl)cc1Cl ?
PriA SSB inh: inactive

What do the screens show for `CC1CCN(c2cc(N3CCOCC3)c([N+](=O)[O-])cc2F)CC1`?
PfHsp40 yeast: inactive; Yp Topo-I inh: inactive; BJeLR lethal: inactive; PriA SSB inh: inactive; PrPC surface inh: inactive; PrP 5UTR inh: inactive

How did COc1cc(OC)c(C#N)c(S(=O)(=O)Cc2ccccc2)c1 do in these assays?
PfHsp40 yeast: 64.1; Yp Topo-I inh: inactive; BJeLR lethal: inactive; PriA SSB inh: inactive; PrPC surface inh: inactive; PrP 5UTR inh: inactive

How did O=S(=O)(/C=C/c1ccccc1)NC1CCCCCC1 do in these assays?
PfHsp40 yeast: 63.4; Yp Topo-I inh: inactive; BJeLR lethal: inactive; PriA SSB inh: inactive; PrPC surface inh: inactive; PrP 5UTR inh: inactive

What do the screens show for `O=C(O)c1ccc(N/N=C/C2=C(N3CCOCC3)C(=C\c3ccccc3)/CC2)cc1`?
PfHsp40 yeast: 273.4; Yp Topo-I inh: inactive; BJeLR lethal: inactive; PriA SSB inh: inactive; PrPC surface inh: inactive; PrP 5UTR inh: inactive

Source: PubChem BioAssay
